# Assay results published in PubChem BioAssay.
# Values joined by “and” are separate entries in the source; they are usually repeats but may differ in a detail not shown here. Identical values can stand only once. Results filed as inconclusive are left out. Active and inactive are the calls of the source. Rule as the data show it, unless noted: active = inhibition above about 80%; inactive = the rest.
# Key:
# [1] = growth inhibition of DIPG glioma cells, dose response, cell-based, SU-DIPG-XIII, MIPE5.0, CellTiter-Glo, qHTS (AID 1347064; cut-off not given, nearly all actives have AC50 up to about 23 µM;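 as to AC50: cells exposed to compound for 48 hours before the viability read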); settings: SU-DIPG-XIII viability, CellTiter-Glo ATP luminescence
# [2] = growth inhibition of DIPG glioma cells, dose response, cell-based, SU-DIPG-XVII, MIPE5.0, CellTiter-Glo, qHTS (AID 1347060; cut-off not given, nearly all actives have AC50 up to about 26 µM;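 also: cells exposed to compound for 48 hours before viability readout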); settings: SU-DIPG-XVII viability, CellTiter-Glo ATP luminescence
# [3] = kinase inhibitors against Plasmodium liver-stage infection, cell-based, known kinase inhibitor set, luminescence, hepatoma host viability (AID 624392; call rule not given here;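 also: infected cells incubated roughly two days before readout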); settings: Plasmodium liver stage in hepatoma cells, luciferase luminescence, concentration not given here; liver cell % of control: measured here: host liver cell viability; parasite % of control: stronger effect = lower value
# [4] = target: Mitogen-activated protein kinase 7 (Homo sapiens) (UniProt Q13164); test: ERK5 transactivation activators in reporter cells, primary screen, cell-based, HTS (AID 1508626;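 active = luciferase signal above three times the same-plate solvent-only control wells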;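 also: luciferase driven by Gal4-ERK5 fusion binding five Gal4 sites before minimal TATA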); settings: HeLa Gal4-ERK5 transactivation, 18 h, at 5 µM, stronger effect = higher value
# Chain of Mitogen-activated protein kinase 7 (Homo sapiens) (Q13164 whole entry, looked up, the tested form may be a part): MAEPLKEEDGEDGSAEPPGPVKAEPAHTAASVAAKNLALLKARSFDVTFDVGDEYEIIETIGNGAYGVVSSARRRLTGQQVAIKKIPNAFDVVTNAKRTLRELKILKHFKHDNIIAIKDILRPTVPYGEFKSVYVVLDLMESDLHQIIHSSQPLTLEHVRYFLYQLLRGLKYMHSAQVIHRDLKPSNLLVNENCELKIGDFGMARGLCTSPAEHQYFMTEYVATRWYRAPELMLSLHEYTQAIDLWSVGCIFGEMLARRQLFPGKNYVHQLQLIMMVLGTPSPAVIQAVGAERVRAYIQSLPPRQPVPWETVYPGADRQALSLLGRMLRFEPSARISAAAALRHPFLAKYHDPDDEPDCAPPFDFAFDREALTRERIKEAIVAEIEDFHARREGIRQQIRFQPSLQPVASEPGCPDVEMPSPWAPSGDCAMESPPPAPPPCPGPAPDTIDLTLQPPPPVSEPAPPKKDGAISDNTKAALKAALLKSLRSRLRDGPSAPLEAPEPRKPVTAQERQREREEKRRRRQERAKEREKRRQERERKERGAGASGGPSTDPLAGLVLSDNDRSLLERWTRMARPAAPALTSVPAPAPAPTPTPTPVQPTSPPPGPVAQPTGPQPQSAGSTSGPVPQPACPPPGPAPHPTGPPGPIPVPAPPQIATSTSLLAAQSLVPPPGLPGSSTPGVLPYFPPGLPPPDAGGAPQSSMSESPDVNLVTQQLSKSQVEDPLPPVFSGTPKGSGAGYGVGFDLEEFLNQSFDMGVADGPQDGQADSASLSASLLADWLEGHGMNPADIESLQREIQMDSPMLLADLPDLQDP
# [5] = polyglutamine-triggered caspase-3 activation inhibitors, cell-based (AID 1583); settings: polyglutamine-induced caspase-3 activation, cell assay; stronger effect = higher value;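 tested at 10 µM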
# [6] = LFS_MB_P medulloblastoma growth inhibition, cell-based, chromothripsis tumors, cisplatin or BGB combos (AID 1671449); settings: LFS_MB_P medulloblastoma cells;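 also: cells exposed for 96 hours; 0% = vehicle DMSO and 100% = killing by high DMSO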
# [7] = HDN33 neuroblastoma growth inhibition, cell-based, chromothripsis tumors, cisplatin or BGB combos (AID 1671450); settings: HDN33 neuroblastoma cells, stronger effect = higher value;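 also: cells exposed to compound for four days; 0% = vehicle DMSO and 100% = cell killing by high DMSO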
# [8] = ICB984 medulloblastoma cell growth inhibition, synergistic combos for chromothripsis tumors, cisplatin or BGB combos (AID 1671451; call rule not given here;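 also: cells exposed for 96 hours before readout; 0% = vehicle DMSO and 100% = killing by high DMSO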); settings: ICB984 medulloblastoma cells, drug combinations, stronger effect = higher value
# [9] = LFS_MB_1R medulloblastoma cell growth inhibition, synergistic combos for chromothripsis tumors, cisplatin or BGB combos (AID 1671452); settings: LFS_MB_1R medulloblastoma cells, stronger effect = higher value;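 also: cells exposed for 96 hours before readout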
# [10] = HTB85 osteosarcoma cell growth inhibition, synergistic combos for chromothripsis tumors, BGB or cisplatin IC20 combos (AID 1671453); settings: HTB85 osteosarcoma cells, drug combinations, stronger effect = higher value;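 also: cells exposed for 96 hours before readout; 0% = vehicle DMSO and 100% = high DMSO killing control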
# [11] = CRL2098 osteosarcoma cell growth inhibition, synergistic combos for chromothripsis tumors, BGB or cisplatin IC20 combos (AID 1671454); settings: CRL2098 osteosarcoma cells, drug combinations, stronger effect = higher value;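 also: cells exposed for 96 h before readout; 0% = vehicle DMSO and 100% = killing by high DMSO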
# [12] = HD-MB03 medulloblastoma cell growth inhibition, synergistic combos for chromothripsis tumors, BGB or cisplatin IC20 combos (AID 1671455; in the data active = inhibition above about 83%;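 also: 0% = vehicle DMSO and 100% = high DMSO as cytotoxic control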); settings: HD-MB03 medulloblastoma cells, stronger effect = higher value
# [13] = UWB1.289 ovarian carcinoma cell growth inhibition, synergistic combos for chromothripsis tumors, BGB or cisplatin combos (AID 1671456); settings: UWB1.289 ovarian carcinoma cells, stronger effect = higher value;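 also: cells exposed to compound for four days; 0% = vehicle DMSO and 100% = killing by high DMSO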
# [14] = LFS_MB_2R medulloblastoma cell growth inhibition, synergistic combos for chromothripsis tumors, cisplatin combos (AID 1671457); settings: LFS_MB_2R medulloblastoma cells, stronger effect = higher value;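 also: cells exposed to compound for four days before readout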
# [15] = MDA-MB-436 breast carcinoma cell growth inhibition, synergistic combos for chromothripsis tumors, BGB or cisplatin combos (AID 1671458; call rule not given here;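 also: cells exposed for 96 hours; 0% = vehicle DMSO and 100% = killing by high DMSO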); settings: MDA-MB-436 breast carcinoma growth inhibition, drug combinations, stronger effect = higher value
# [16] = UWB1.289_BRCA1 ovarian cancer growth, cell-based, BGB or cisplatin combinations (AID 1671459); settings: UWB1.289 BRCA1 ovarian carcinoma, drug combinations, stronger effect = higher value
# [17] = human astrocyte viability loss, single and combined drugs, cytotoxicity control for chromothriptic childhood tumor combination screen, cell-based, BGB or cisplatin IC20 combos (AID 1671460); settings: Human astrocytes, drug combinations, stronger effect = higher value;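 also: cells exposed to compounds for 96 hours before viability readout; 0% = vehicle and 100% = killing control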
# [18] = growth inhibition of BT084 medulloblastoma cells, cell-based, ICGC_MB145, cisplatin and BGB IC40 combos (AID 1671461); settings: drug combinations, stronger effect = higher value;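 also: cells exposed to drugs for 96 hours; 0% = vehicle DMSO and 100% = high DMSO full killing control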
# [19] = growth inhibition of RCMB18 medulloblastoma cells, cell-based, cisplatin and BGB IC40 combos (AID 1671462); settings: stronger effect = higher value;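 also: cells exposed to compound for four days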
# [20] = growth inhibition of CRL1545 osteosarcoma cells, cell-based, cisplatin and BGB IC20 combos (AID 1671464); settings: stronger effect = higher value;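 also: cells exposed to compound for 96 hours before readout; 0% = vehicle DMSO and 100% = high DMSO killing control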
# [21] = measured here: combination with BGB IC40, at 0.05 µM
# [22] = measured here: with BGB IC20 combination, at 0.5 µM
# [23] = measured here: with cisplatin IC20 combination, at 0.5 µM
# [24] = measured here: combination with cisplatin, at 0.5 µM
# [25] = measured here: combination with cisplatin, at 5 µM
structure (smiles),measurement,setting,value
C[C@@H](N)C1CCC(C(=O)Nc2ccncc2)CC1 (stereo partly specified),outcome,[1],inactive
COc1cc2c(cc1O)CC[C@@H]1[C@@H]2CC[C@]2(C)[C@@H](O)CC[C@@H]12,AC50,[2],1.32 µM (active)
COc1ccc(Nc2nccc(NCCO)n2)cc1,outcome,[1],inactive
C[C@H](NC(=O)c1sccc1OCc1ccc(Cl)cc1)c1ccccc1,AC50,[1],11.8 µM (active)
Oc1cc(O)cc(/C=C/c2ccc(O)c(O)c2)c1,AC50,[1],20.9 µM (active)
CCOC(=O)C(C)Oc1cccc2c(=O)n(CC(=O)Nc3ccc4c(c3)OCCO4)ccc12 (stereo unspecified),AC50,[1],20.9 µM (active)
CC(C)N(CCC(=O)c1ccc2ccccc2c1)Cc1ccccc1,AC50,[2],7.42 µM (active)
same,AC50,[1],7.42 µM (active)
FC(F)(F)c1ccc(/C=C/c2nc(COc3ccc(CCCCn4ccnn4)cc3)co2)cc1,outcome,[1],inactive
Cc1ccccc1C(=O)c1ccc(Nc2ccc(Br)cc2N)cc1Cl,AC50,[1],20.9 µM (active)
O=C(c1ccc(Nc2nccc(-c3cc4ccccc4s3)n2)cc1)N1CCC(N2CCCC2)CC1,AC50,[1],8.33 µM (active)
C[C@H](NC(=O)Cc1cc(F)cc(F)c1)C(=O)N[C@H](C(=O)OC(C)(C)C)c1ccccc1,outcome,[1],inactive
Clc1ccc(-c2nc3sccn3c2/C=N/OCc2ccc(Cl)c(Cl)c2)cc1,AC50,[1],20.9 µM (active)
Cn1cc(C2=C(c3ccc(Cl)cc3Cl)C(=O)NC2=O)c2ccccc21,liver cell % of control,[3],105% and 92.9% and 90.2%
same,parasite % of control,[3],19.2% (inactive) and 24.2% (inactive) and 47.4% (inactive)
CCSC(=N)N,luciferase signal,[4],16 AU (inactive)
Oc1cc2c(cc1O)C(c1ccccc1)CNCC2 (stereo unspecified),luciferase signal,[4],44 AU (inactive)
N.N.O=C(O)C1(C(=O)O)CCC1.[Pt],inhibition,[5],-4.65%
same,inhibition,"[6]; at 0.5 µM, stronger effect = higher value",-25.8% (inactive) and -25% (inactive)
same,inhibition,"[6]; measured here: combination with BGB IC20, at 0.005 µM",-21.9% and -15.8%
same,inhibition,"[6]; measured here: combination with BGB IC40, at 0.005 µM",-33.4% and -11.2%
same,inhibition,[6]; [21],-8.87% and -31.1%
same,inhibition,"[6]; measured here: combination with cisplatin, at 0.5 µM, stronger effect = higher value",-41.1% and -20.3%
same,inhibition,"[6]; measured here: combination with cisplatin, at 5 µM, stronger effect = higher value",-26.5% and -12.9%
same,inhibition,"[7]; BGB combo, at 5 µM",-9.54% and -0.176%
same,inhibition,[7]; at 0.5 µM,-16.9% (inactive) and -34.4% (inactive)
same,inhibition,"[7]; cisplatin combo, at 5 µM",-4.51% and -16.2%
same,inhibition,[7]; [22],-16.3% and -33.3%
same,inhibition,[7]; [23],7.01% and -41.5%
same,inhibition,"[7]; single agent, at 5 µM",-8.33% and -8.24%
same,inhibition,"[8]; BGB IC20 combo, at 0.005 µM",-23.8% and 9.43%
same,inhibition,"[8]; BGB IC40 combo, at 0.005 µM",-28.7% and -26%
same,inhibition,"[8]; BGB IC40 combo, at 0.05 µM",-33.8% and -31.4%
same,inhibition,[8]; at 0.5 µM,-17.7% (inactive) and -35.2% (inactive)
same,inhibition,"[8]; cisplatin combo, at 0.05 µM",-33.8% and -36.1%
same,inhibition,"[8]; cisplatin combo, at 0.5 µM",-26.5% and -43.2%
same,inhibition,"[8]; cisplatin combo, at 5 µM",-41.9% and -11%
same,inhibition,"[8]; measured here: 5 uM single agent, at 5 µM",-8.78% and -6.62%
same,inhibition,[9]; at 0.5 µM,-35.7% (inactive) and -31.6% (inactive)
same,inhibition,[9]; [21],-53% and -34.9%
same,inhibition,[9]; [24],-6.08% and -36.3%
same,inhibition,[9]; [25],-14.9% and -37.2%
same,inhibition,[10]; at 0.5 µM,-12.1% (inactive) and -29.4% (inactive)
same,inhibition,"[10]; measured here: with BGB IC20, at 0.5 µM",-30.4% and -34.9%
same,inhibition,"[10]; measured here: with BGB IC20, at 5 µM",11.7% and -2.3%
same,inhibition,"[10]; measured here: with cisplatin IC20, at 0.5 µM",2.42% and -41.2%
same,inhibition,"[10]; measured here: with cisplatin IC20, at 5 µM",0.587% and 34.7%
same,inhibition,"[10]; single agent, at 5 µM",-3.92% and 13.4%
same,inhibition,[11]; at 0.5 µM,-63.4% (inactive) and -87.5% (inactive)
same,inhibition,"[11]; measured here: combination with BGB at IC20, at 0.5 µM",-18.4% and -56.5%
same,inhibition,"[11]; measured here: combination with cisplatin at IC20, at 0.5 µM",-78.6% and -134%
same,inhibition,[12]; at 0.5 µM,-1.12% (inactive) and -17.2% (inactive)
same,inhibition,"[12]; measured here: combo with BGB at IC20, at 0.5 µM",0.288% and -20.6%
same,inhibition,"[12]; measured here: combo with cisplatin at IC20, at 0.5 µM",4.09% and -19.6%
same,inhibition,[13]; at 0.5 µM,-2.74% (inactive) and -5.32% (inactive)
same,inhibition,"[13]; measured here: inhibition with BGB combination, at 0.05 µM",42.2% and -5.66%
same,inhibition,"[13]; measured here: inhibition with cisplatin combination, at 0.05 µM",-17.5% and -30.7%
same,inhibition,[14]; at 0.5 µM,-25.7% (inactive) and -8.57% (inactive)
same,inhibition,[14]; [24],-29.8% and -25.9%
same,inhibition,[14]; [25],-19% and -16.7%
same,inhibition,[15]; at 0.5 µM,-21.7% (inactive) and -6.11% (inactive)
same,inhibition,"[15]; measured here: BGB combination, at 0.5 µM",-33.8% and -15%
same,inhibition,"[15]; measured here: BGB combination, at 5 µM",3.84% and 2.53%
same,inhibition,"[15]; measured here: cisplatin combination, at 0.5 µM",-26.3% and -12.4%
same,inhibition,"[15]; measured here: cisplatin combination, at 5 µM",14% and 17.8%
same,inhibition,"[16]; BGB combination, concentration series, at 5 µM",2.03% and 5.93%
same,inhibition,[16]; at 0.5 µM,-15.7% (inactive) and -7.62% (inactive)
same,inhibition,"[16]; cisplatin combination, concentration series, at 5 µM",29.9% and 24.6%
same,inhibition,[17]; at 0.5 µM,-6.9% (inactive) and 14.2% (inactive)
same,inhibition,"[17]; measured here: combo with BGB IC20, at 0.5 µM",-5.7% and 11.6%
same,inhibition,"[17]; measured here: combo with cisplatin IC20, at 0.5 µM",-6.14% and 19.2%
same,inhibition,[18]; at 0.5 µM,-21% (inactive) and -15.1% (inactive)
same,inhibition,"[18]; cisplatin combination, at 0.5 µM",-2.17% and -35.9%
same,inhibition,"[18]; cisplatin combination, at 5 µM",-41.8% and -20.7%
same,inhibition,"[18]; measured here: BGB IC40 combination 0.05 uM, at 0.05 µM",-10.5% and -37.9%
same,inhibition,"[18]; single agent, at 5 µM",-52.9% and -21.2%
same,inhibition,[19]; at 0.5 µM,-27.3% (inactive) and -19.1% (inactive)
same,inhibition,"[19]; cisplatin combo, at 5 µM",-0.537% and -4.06%
same,inhibition,"[19]; measured here: BGB IC40 combination, at 0.05 µM",-23.2% and -16.9%
same,inhibition,[19]; [24],-19.3% and -17.8%
same,inhibition,"[19]; single agent, at 5 µM",-46.1% and -19.1%
same,inhibition,[20]; at 0.5 µM,-31.3% (inactive) and -52.7% (inactive)
same,inhibition,[20]; [22],-4.25% and -43.2%
same,inhibition,[20]; [23],-44.9% and -60%
same,inhibition,"[20]; single agent, at 0.05 µM",-23.7% and -50.6%
same,inhibition,"[20]; single agent, at 5 µM",3.56% and 6.67%
